Measurements: PubChem BioAssay
Calls of active or inactive are those of the source.

Key:
[1] = system: Plasmodium falciparum Sir2 (PF13_0152, Sir2A); assay: Plasmodium falciparum Sir2A binding compounds – biochemical, small-molecule microarray, 635 nm fluorescence, primary screen (AID 1098); conditions: fluorescence 635 nm, higher = more signal;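 note: score merges spot fluorescence intensity with its signal-to-noise ratio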
[2] = probe aDKK1 binding to arrayed compounds – biochemical, biotinylated probe, 635/667 nm fluorescence, primary screen (AID 1099); conditions: small-molecule microarray, higher = more signal;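 note: score merges 667nm spot fluorescence with signal to noise across triplicate slides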
[3] = probe aCHRDL2 binding to arrayed compounds – biochemical, biotinylated probe, 635/667 nm fluorescence, primary screen (AID 1100); conditions: small-molecule microarray, higher = more signal
[4] = change in splice reporter luminescence, either direction, cell-based, HEK293, spliceosome inhibition project, primary screen (AID 1101); conditions: HEK293 splicing luciferase reporter, 24 h, higher = more signal, called active from +8 up or from −8 down;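 note: HEK293 cells carrying a splicing-competent luciferase reporter gene; test concentration not given here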
[5] = molecular target: Fibroblast growth factor 10 (Homo sapiens) (UniProt O15520); assay: compounds binding fibroblast growth factor 10 – biochemical, small-molecule microarray, 635 nm fluorescence, primary screen (AID 1102); conditions: FGF10 binding, fluorescence 635 nm, higher = more signal
[6] = system: glycogen synthase kinase-3 (GSK3A per assay name; protocol says GSK3B); assay: compounds binding glycogen synthase kinase-3 – biochemical, small-molecule microarray, 635 nm fluorescence, GSK3A, primary screen (AID 1103); conditions: fluorescence 635 nm, higher = more signal; note: the record names both GSK3A and GSK3B
[7] = molecular target: Epidermal growth factor receptor (Homo sapiens) (UniProt P00533); assay: compounds binding epidermal growth factor receptor – biochemical, small-molecule microarray, 635 nm fluorescence, primary screen (AID 1104); conditions: EGFR binding, higher = more signal;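 note: score merges 667 nm emission intensity with spot signal to noise over triplicate slides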
[8] = molecular target: Follistatin-related protein 3 (Homo sapiens) (UniProt O95633); assay: compounds binding follistatin-related protein 3 – biochemical, small-molecule microarray, 635 nm fluorescence, primary screen (AID 1105); conditions: FSTL3 binding, higher = more signal;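 note: score merges emission near 667 nm and signal to noise per printed spot across three slides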
[9] = molecular target: Dickkopf-related protein 1 (Homo sapiens) (UniProt O94907); assay: small molecules binding DKK1 protein – biochemical, small-molecule microarray, 635 nm fluorescence scan, primary screen (AID 1106); conditions: higher = more signal;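 note: score merges emission near 667 nm with signal to noise over three replicate slides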
[10] = system: Inhibin beta A chain (activin A); assay: small molecules binding activin A – biochemical, small-molecule microarray, 635 nm fluorescence scan, primary screen (AID 1107); conditions: INHBA, higher = more signal;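 note: mouse activin A protein probed at 4.33 µg/mL on printed slides; score merges bound-protein fluorescence near 667 nm with spot signal-to-noise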
[11] = system: Human papillomavirus type 1a protein E7 (residues 44-93); assay: small molecules binding HPV E7 44-93 – biochemical, small-molecule microarray, residues 44-93, 635 nm fluorescence, primary screen (AID 1108); conditions: fluorescence 635 nm, higher = more signal;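 note: E7 fragment applied at 1 µg/mL in TBST for 1 h at 4 C; score combines spot fluorescence with its signal to noise ratio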
[12] = hepatitis C replication reporter changes, two-sided – Huh7 cells, luciferase reporter, HCV replication inhibitor project, primary screen (AID 1109); conditions: Huh7 HCV replicon luciferase reporter, 48 h; higher = more signal;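 note: huh7 hepatoma cells harbouring a luciferase neomycin HCV replicon reporter; luciferase luminescence as measure of HCV replicon replication; test concentration not given here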
[13] = molecular target: Left-right determination factor 2 (Homo sapiens) (UniProt O00292); assay: small molecules binding LEFTY2 protein – biochemical, small-molecule microarray, 635 nm fluorescence scan, primary screen (AID 1110); conditions: higher = more signal
[14] = molecular target: Calmodulin-1 (Homo sapiens) (UniProt P0DP23); assay: small molecules binding calmodulin-1 with EGTA – biochemical, small-molecule microarray, Cy5-labelled CALM1, profiling panel (AID 1111); conditions: Cy5-CALM1 binding fluorescence, higher = more signal;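 note: labelled calmodulin applied in Tris saline Tween buffer holding calcium plus EGTA and DTT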
[15] = molecular target: Calmodulin-1 (Homo sapiens) (UniProt P0DP23); assay: small molecules binding Ca-loaded calmodulin-1 – biochemical, small-molecule microarray, Cy5-labelled CALM1, plus calcium, artefact control for SMM control-protein annotation, profiling panel (AID 1112); conditions: Cy5-CALM1 binding fluorescence, higher = more signal;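 note: score merges spot fluorescence with signal to noise from triplicate slides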
[16] = probe aWnt5a binding to arrayed compounds – biochemical, biotinylated probe, 635/667 nm fluorescence, primary screen (AID 1113); conditions: small-molecule microarray, higher = more signal;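 note: score merges 667 nm fluorescence intensity with signal-to-noise per printed feature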
[17] = probe aShh binding to arrayed compounds – biochemical, biotinylated probe, 635/667 nm fluorescence, primary screen (AID 1114); conditions: small-molecule microarray, higher = more signal;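 note: probe is biotin-labelled aShh protein from a stem cell growth factor screen; measures binding of labelled protein to compounds printed on the slide; score merges feature fluorescence at 667 nm with signal-to-noise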
[18] = probe aNog binding to arrayed compounds – biochemical, biotinylated probe, 635/667 nm fluorescence, primary screen (AID 1115); conditions: small-molecule microarray, higher = more signal;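 note: probe is biotinylated aNog protein used at 0.15 µg/mL for 1 h at 4 C; z-score combines 667 nm fluorescence of each spot with its signal to noise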
[19] = molecular target: Torsin-1A-interacting protein 1 (Homo sapiens) (UniProt Q5JTV8); assay: compound microarray binding of lysate hLAP1 – cell lysate, small-molecule microarray, COS7 lysate, 635/667 nm fluorescence, primary screen (AID 1116); conditions: 635 nm fluorescence, higher = more signal
[20] = molecular target: Alpha-bungarotoxin (Bungarus multicinctus) (UniProt P60615); assay: compounds binding labelled alpha-BTX control protein – biochemical, small-molecule microarray, Alexa647 label, 635/667 nm fluorescence, artefact control for SMM control protein annotation, profiling panel (AID 1117); conditions: alpha-BTX-A647 binding fluorescence, higher = more signal
Sequence of Alpha-bungarotoxin (Bungarus multicinctus) (P60615 whole entry, looked up): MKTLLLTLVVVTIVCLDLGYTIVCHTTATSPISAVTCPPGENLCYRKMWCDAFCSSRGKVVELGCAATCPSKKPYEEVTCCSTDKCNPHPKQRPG

Sequence of Left-right determination factor 2 (Homo sapiens) (O00292 whole entry, looked up): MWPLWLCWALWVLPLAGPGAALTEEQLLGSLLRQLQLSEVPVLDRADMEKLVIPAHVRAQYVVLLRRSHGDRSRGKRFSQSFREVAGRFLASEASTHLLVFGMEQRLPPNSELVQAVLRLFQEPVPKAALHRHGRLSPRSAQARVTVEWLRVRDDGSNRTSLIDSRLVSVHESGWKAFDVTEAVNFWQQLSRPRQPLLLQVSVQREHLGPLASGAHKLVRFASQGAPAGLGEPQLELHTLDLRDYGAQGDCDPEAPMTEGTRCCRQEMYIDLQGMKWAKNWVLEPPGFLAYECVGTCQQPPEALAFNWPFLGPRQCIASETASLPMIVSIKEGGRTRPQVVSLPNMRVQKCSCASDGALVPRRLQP
Sequence of Fibroblast growth factor 10 (Homo sapiens) (O15520 whole entry, looked up): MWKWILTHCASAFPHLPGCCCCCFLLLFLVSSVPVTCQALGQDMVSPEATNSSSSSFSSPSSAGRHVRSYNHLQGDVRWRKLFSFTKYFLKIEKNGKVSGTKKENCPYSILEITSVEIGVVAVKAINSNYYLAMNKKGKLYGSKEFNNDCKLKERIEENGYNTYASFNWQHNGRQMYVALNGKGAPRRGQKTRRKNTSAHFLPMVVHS
Sequence of Follistatin-related protein 3 (Homo sapiens) (O95633 whole entry, looked up): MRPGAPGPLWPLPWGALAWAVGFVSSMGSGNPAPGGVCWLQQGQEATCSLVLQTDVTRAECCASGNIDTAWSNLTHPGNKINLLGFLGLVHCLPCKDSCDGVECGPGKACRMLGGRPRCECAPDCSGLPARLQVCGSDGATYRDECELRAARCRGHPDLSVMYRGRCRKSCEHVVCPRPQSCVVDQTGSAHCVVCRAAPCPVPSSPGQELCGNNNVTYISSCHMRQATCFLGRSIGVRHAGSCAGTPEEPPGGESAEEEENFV
Sequence of Dickkopf-related protein 1 (Homo sapiens) (O94907 whole entry, looked up): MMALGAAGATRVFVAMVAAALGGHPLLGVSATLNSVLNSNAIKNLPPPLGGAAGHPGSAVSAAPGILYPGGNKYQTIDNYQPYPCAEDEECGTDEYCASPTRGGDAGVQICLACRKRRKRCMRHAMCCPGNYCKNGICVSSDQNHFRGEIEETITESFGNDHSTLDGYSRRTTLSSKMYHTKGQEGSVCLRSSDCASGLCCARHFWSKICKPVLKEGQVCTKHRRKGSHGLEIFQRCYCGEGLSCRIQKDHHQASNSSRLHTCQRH
Sequence of Torsin-1A-interacting protein 1 (Homo sapiens) (Q5JTV8 whole entry, looked up): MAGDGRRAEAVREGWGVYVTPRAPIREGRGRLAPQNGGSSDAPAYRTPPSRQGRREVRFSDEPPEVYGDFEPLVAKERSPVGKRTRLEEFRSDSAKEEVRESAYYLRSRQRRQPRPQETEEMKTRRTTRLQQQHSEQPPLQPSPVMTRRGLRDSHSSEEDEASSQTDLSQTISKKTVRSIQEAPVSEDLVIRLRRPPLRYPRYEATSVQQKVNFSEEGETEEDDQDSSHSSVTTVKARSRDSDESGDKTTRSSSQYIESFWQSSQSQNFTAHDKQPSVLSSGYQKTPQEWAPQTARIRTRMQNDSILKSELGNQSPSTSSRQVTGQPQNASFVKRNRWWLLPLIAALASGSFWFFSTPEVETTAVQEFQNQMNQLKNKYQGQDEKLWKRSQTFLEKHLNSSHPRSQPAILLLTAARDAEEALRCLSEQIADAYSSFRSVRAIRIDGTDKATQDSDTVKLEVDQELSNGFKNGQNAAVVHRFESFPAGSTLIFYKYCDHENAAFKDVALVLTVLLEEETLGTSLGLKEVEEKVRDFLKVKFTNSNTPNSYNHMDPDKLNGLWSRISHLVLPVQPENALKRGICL
Sequence of Epidermal growth factor receptor (Homo sapiens) (P00533 whole entry, looked up): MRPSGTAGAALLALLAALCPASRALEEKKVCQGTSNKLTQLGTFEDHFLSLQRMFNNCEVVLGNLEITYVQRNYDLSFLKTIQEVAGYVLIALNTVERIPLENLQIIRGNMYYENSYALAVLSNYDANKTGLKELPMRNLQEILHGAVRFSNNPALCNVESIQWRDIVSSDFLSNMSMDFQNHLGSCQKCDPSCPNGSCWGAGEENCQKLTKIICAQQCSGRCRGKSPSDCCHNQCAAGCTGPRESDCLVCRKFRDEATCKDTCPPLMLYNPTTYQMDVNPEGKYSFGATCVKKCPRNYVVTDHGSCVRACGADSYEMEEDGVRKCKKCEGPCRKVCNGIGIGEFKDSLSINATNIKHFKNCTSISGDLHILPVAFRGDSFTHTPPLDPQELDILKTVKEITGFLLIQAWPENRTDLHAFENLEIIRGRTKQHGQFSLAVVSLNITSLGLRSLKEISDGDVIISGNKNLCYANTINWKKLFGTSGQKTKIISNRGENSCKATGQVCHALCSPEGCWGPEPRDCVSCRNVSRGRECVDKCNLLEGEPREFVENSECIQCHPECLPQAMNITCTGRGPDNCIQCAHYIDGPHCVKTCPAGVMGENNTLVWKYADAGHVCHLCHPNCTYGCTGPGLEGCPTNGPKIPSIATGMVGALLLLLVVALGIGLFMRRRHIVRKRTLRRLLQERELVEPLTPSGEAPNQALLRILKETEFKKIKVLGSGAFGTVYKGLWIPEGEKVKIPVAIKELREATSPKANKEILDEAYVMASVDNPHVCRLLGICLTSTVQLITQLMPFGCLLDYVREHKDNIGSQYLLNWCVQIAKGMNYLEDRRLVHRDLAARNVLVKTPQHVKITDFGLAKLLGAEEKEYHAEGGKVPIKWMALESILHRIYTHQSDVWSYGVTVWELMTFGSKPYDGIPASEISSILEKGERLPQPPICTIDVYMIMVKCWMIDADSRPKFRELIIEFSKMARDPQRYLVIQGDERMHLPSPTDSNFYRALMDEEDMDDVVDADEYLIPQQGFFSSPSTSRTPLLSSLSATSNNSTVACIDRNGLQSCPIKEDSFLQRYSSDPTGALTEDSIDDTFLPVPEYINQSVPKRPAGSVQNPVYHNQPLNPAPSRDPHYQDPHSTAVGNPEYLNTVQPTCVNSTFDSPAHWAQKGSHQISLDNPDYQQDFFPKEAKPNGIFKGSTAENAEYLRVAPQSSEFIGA

| SMILES | composite z-score [1] | composite z-score [2] | composite z-score [3] | z-score [4] | composite z-score [5] | composite z-score [6] | composite z-score [7] | composite z-score [8] | composite z-score [9] | composite z-score [10] | composite z-score [11] | z-score [12] | composite z-score [13] | composite z-score [14] | composite z-score [15] | composite z-score [16] | composite z-score [17] | composite z-score [18] | composite z-score [19] | composite z-score [20] |
| --- | --- | --- | --- | --- | --- | --- | --- | --- | --- | --- | --- | --- | --- | --- | --- | --- | --- | --- | --- | --- |
| CN1C(=O)C2C=CC(C(O)c3ccc(I)cc3)N(N3CCCCC3)C2C1=O (stereo not given) | 1.36 | 0.382 | 1.21 | 1.18 (inactive) | 1.07 | 0.354 | 0.396 | 1.34 | -0.147 | 0.72 | 1.43 | -0.435 | 0.0759 | 1.64 | 0.219 | 0.0599 | 0.184 | 1.34 | 1.19 | 1.22 |
| COc1ccc(C(=O)Nc2ccc(CN3C(=O)[C@@]4(O[C@@H](CCn5cc([C@H](O)c6ccccc6)nn5)[C@H]([Si](C)(C)c5ccc(OC)cc5)[C@H]4C)c4ccccc43)cc2)cc1 | 0.834 | -0.0682 | 0.512 | -1.06 (inactive) | -0.0022 | 0.054 | -0.591 | 0.183 | -0.347 | 0.975 | 1.26 | -4.67 | -0.553 | 0.168 | -0.0823 | -0.0896 | -0.0337 | 0.103 | 0.485 | 0.572 |
| COC(=O)[C@@]1(Cc2ccccc2)[C@H]2c3cc(C(=O)N4CCCC4)n(CC4CC4)c3C[C@H]2CN1C(=O)c1ccccc1 | 1.23 | 1.48 | 1.16 | -2.08 (inactive) | 0.596 | 1.29 | 0.436 | 1.17 | -0.23 | 1.16 | 1.39 | -2.17 | 0.192 | 1.13 | 0.697 | 0.647 | 0.834 | 2.57 | 0.079 | 0.615 |
| CC1CC/C=C\[C@H]2OC34C=CCN(C(C)(C)C)C(=O)[C@H]3N(CCCCCCO)C(=O)[C@@H]4C2C(=O)O1 (stereo not given in full) | 2.05 | -0.0908 | 0.416 | -0.0517 (inactive) | 0.0444 | -0.615 | -0.777 | -0.568 | -0.957 | 1.13 | -0.0409 | -0.549 | -1.06 | -0.0234 | 0.725 | -0.154 | -0.0553 | 0.0511 | 0.656 | -1.06 |
| COc1ccc(CCNC(=O)[C@@]2(Sc3ccc(C)cc3)CC(=O)N(C3CCCCC3)[C@@H]2c2ccc(CO)cc2I)cc1 | 1.09 | -0.0662 | 0.44 | 0.451 (inactive) | 0.724 | 0.974 | 0.0902 | 1.03 | 0.0743 | 0.327 | 1.38 | -2.77 | 0.0072 | 0.99 | 0.161 | -0.0903 | 0.323 | -0.158 | 0.95 | 0.649 |
| COC(=O)C(CC#Cc1ccc2c(c1)[C@]1(C(=O)N2)[C@H](c2ccc(O)cc2)N2[C@H](c3ccccc3)[C@H](c3ccccc3)OC(=O)[C@H]2[C@@H]1C(=O)Nc1nc2ccccc2s1)C(=O)OC | 1.59 | -0.0329 | -0.105 | -0.596 (inactive) | 1.27 | 1.04 | 0.626 | 0.929 | 0.581 | 0.598 | 1.39 | -0.322 | 0.651 | 1.26 | 0.213 | 0.0998 | 0.191 | 0.535 | 1.63 | 1.62 |
| COC(=O)c1c(CC[C@@H](CO)NC(=O)N2CCC[C@H]2Cn2cc(-c3ccccn3)nn2)oc(C(C)=O)c1C(=O)OC | 1.23 | -0.238 | -0.337 | -1.25 (inactive) | 0.0437 | 0.209 | 0.0417 | -0.144 | -0.17 | 0.113 | 0.0413 | -1.03 | -0.219 | -0.209 | -0.747 | -0.152 | -0.0474 | -0.0418 | -0.219 | -0.0614 |
| N#Cc1ccc(NN2C(C(O)c3c(F)cccc3Cl)C=CC3C(=O)N(c4ccccc4)C(=O)C32)cc1 (stereo not given) | 1.08 | 1.42 | 1.19 | 0.615 (inactive) | 0.922 | 0.943 | 0.143 | 1.12 | 0.125 | 0.5 | 1.47 | -0.57 | 0.21 | 2.51 | 1.07 | 0.0724 | -0.195 | 1.65 | 2.65 | 1.59 |
| Cc1ccc(S[C@]2(C(=O)NCCN3CCOCC3)CC(=O)N(Cc3ccccc3Cl)[C@@H]2c2ccc(CO)cc2)cc1 | 0.588 | -0.123 | 0.841 | -1.38 (inactive) | 1 | -1.4 | -0.342 | -0.51 | -0.844 | 0.425 | 1.02 | -0.815 | -0.989 | -0.343 | 0.148 | -0.12 | -0.0035 | -0.339 | 0.733 | -0.146 |
| CC(C)(C)OC(=O)CC[C@@]1(C(=O)NCC(O)CO)N=C(c2ccc(OCCCO)cc2)O[C@@H]1c1ccccc1N=[N+]=[N-] (stereo not given in full) | 1.72 | 0.836 | 1.15 | -0.764 (inactive) | 1.36 | -0.454 | -0.468 | 0.114 | 0.311 | 0.906 | 1.47 | 0.0173 | -0.586 | 1.67 | 0.414 | 0.0279 | 0.13 | 1.71 | 2.29 | 1.6 |
| CCCC=C(CCC)[C@@H](NC(=O)Oc1ccc(F)cc1)c1ccc(C(=O)OC)cc1 | 0.217 | 0.346 | 0.893 | -1.86 (inactive) | 0.441 | -0.102 | 0.267 | 0.495 | -0.284 | 0.602 | 1.32 | -2.48 | 0.354 | 0.977 | 1.13 | 0.0307 | 0.336 | 0.83 | 0.303 | 0.799 |
